Measurements: PubChem BioAssay AID588675 (Johns Hopkins Ion Channel Center, 2011)
Screen size: about 310,000 compounds; about 1,900 (0.61%) were called active.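 Rule for the calls: active = plate-corrected calcium response at least 3 library SD above typical, normal starting fluorescence, not activating the receptor alone; inactive = the rest.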 For the sample, actives were picked, then their nearest neighbours and some compounds at random.

What follows are compounds tested against Mas-related G-protein coupled receptor member X1 (Homo sapiens) (UniProt Q96LB2) (assay: positive allosteric modulators of MrgX1, primary screen, HEK293 cells, Fluo-4 calcium flux (AID 588675;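 note: compound read alongside a low EC10 to EC30 dose of BAM8-22 agonist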;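 for B-score: peak minus trough fluorescence over baseline measured at the second addition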)). Conditions: MrgX1-HEK293, Fluo-4 calcium flux, FDSS, at 10 µM; stronger effect = higher value.
Mas-related G-protein coupled receptor member X1 (Homo sapiens), sequence (Q96LB2 whole entry, looked up): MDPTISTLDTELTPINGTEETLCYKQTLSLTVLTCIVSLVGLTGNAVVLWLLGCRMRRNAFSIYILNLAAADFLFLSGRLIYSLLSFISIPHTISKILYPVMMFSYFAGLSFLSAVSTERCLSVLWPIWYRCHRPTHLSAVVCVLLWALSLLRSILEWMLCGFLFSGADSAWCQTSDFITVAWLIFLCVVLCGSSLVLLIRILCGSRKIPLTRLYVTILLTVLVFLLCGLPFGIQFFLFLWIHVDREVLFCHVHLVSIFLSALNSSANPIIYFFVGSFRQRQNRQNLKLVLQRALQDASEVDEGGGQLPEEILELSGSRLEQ

Q: For `Cc1ccc2c(C)c(C(=O)N(C)CCC3CCCCO3)oc2c1C` (configuration not stated), which B-score is on record?
A: The B-score was 11.2 (active).

Q: How did the B-score turn out when `O=C(Oc1ccc(-c2nnco2)cc1)c1ccc(F)c(S(=O)(=O)N2CCOCC2)c1` was run?
A: Its B-score is “inactive”.

Q: How did the B-score turn out when `Cc1nonc1C1CCCN1Cc1nc(-c2ccc(F)cc2F)oc1C` (configuration not stated) was run?
A: The B-score was 7.14 (active).

Q: With `Cc1ccc(-c2cc(C(=O)N/N=C/C=C/c3ccccc3)n[nH]2)o1` as the compound, how does the B-score read?
A: The B-score was “inactive”.

Q: `Cn1c(/C(C#N)=C2/CCCCCN2)nc2ccccc21` was tested. Which B-score did it give?
A: The B-score was 8.34 (active).

Q: For `COc1ccc(C2SCCN2S(=O)(=O)c2ccccc2)cc1OC` (configuration not stated), which B-score is on record?
A: Its B-score is 7.25 (active).

Q: With `Cc1ccc(S(=O)(=O)N2[C@@H](c3ccccc3F)C(C(=O)O)=CC[C@H]2c2ccc(Cl)cc2)cc1` as the compound, how does the B-score read?
A: The B-score was 15.6 (active).

Q: How did the B-score turn out when `COc1cc2c(cc1OC)C(c1ccccc1Br)NC(=O)C2` (configuration not stated) was run?
A: Its B-score is “inactive”.

Q: How did the B-score turn out when `CC(=O)Nc1ccc(S(=O)(=O)N2CCN(C(=O)c3ccccc3F)CC2)cc1` was run?
A: The B-score was “inactive”.

Q: With `Cc1c(C(=O)N2CC(C)OC(C)C2)sc2nc(-c3ccccc3)cn12` (configuration not stated) as the compound, how does the B-score read?
A: The B-score was “inactive”.

Q: `N#C/C(=C1/CCCN1)c1ccccn1` was tested. Which B-score did it give?
A: Its B-score is “inactive”.

Q: Which B-score does the source give for `CC(C)CC(=O)NC(=S)NCc1ccccc1` here?
A: The B-score was “inactive”.

Q: For `Cc1ccc(S(=O)(=O)N2CCC(C(=O)NCCC3=CCCCC3)CC2)cc1C`, which B-score is on record?
A: Its B-score is “inactive”.

Q: With `COc1ccc(OC)c(-c2c(=O)n(OCc3ccccc3Br)c3ccccc3[n+]2[O-])c1` as the compound, how does the B-score read?
A: Its B-score is “inactive”.

Q: `COc1ccc(-c2cc(C(=O)NC(Cc3c[nH]c4ccccc34)C(=O)O)c(C)o2)cc1OC` (configuration not stated) was tested. Which B-score did it give?
A: Its B-score is “inactive”.

Q: For `Cc1cccc(N2CCN(C(=O)COCc3cc(-c4ccc5c(c4)OCO5)on3)CC2)c1C`, which B-score is on record?
A: Its B-score is “inactive”.

Q: With `Cc1occc1C(=O)Nc1nnc(C2CCCCC2)s1` as the compound, how does the B-score read?
A: The B-score was “inactive”.

Q: Which B-score does the source give for `Cc1ccc2c(c1)c1ncn(CCC3=CCCCC3)c(=O)c1n2C` here?
A: The B-score was “inactive”.

Q: How did the B-score turn out when `Cc1ccc(C(=O)Oc2ccc(C(=S)N3CCOCC3)cc2)cc1` was run?
A: The B-score was “inactive”.

Q: For `CCn1c(C)nc2c1C(=O)c1ccccc1C2=O`, which B-score is on record?
A: Its B-score is 6.92 (active).

Q: `Cc1ccc2c(C)c(C(=O)N(C)Cc3ccncn3)oc2c1C` was tested. Which B-score did it give?
A: The B-score was “inactive”.

Q: For `COc1cc(/C=C(\C#N)c2nc3ccccc3[nH]2)ccc1O`, which B-score is on record?
A: Its B-score is “inactive”.

Q: Which B-score does the source give for `CC(C)(C)c1nc2ccccc2c(=O)n1N1C(=O)c2ccccc2C1=O` here?
A: Its B-score is “inactive”.

Q: `CCOC(=O)C1CCN(S(=O)(=O)c2ccc3c(c2)N(C)C(=O)CC(=O)N3C)CC1` was tested. Which B-score did it give?
A: The B-score was “inactive”.

Q: `COc1cccc(-c2cnc(OC(C)(C)C)nc2OC(C)(C)C)c1` was tested. Which B-score did it give?
A: The B-score was 6.93 (active).

Q: How did the B-score turn out when `Cc1c(C(=O)N2CCN(c3ccc(F)cc3)CC2)oc2c1C(=O)CCC2` was run?
A: Its B-score is 7.4 (active).

Q: `CS(=O)(=O)Nc1ccc(C(=O)N2CCCC2)cc1` was tested. Which B-score did it give?
A: Its B-score is “inactive”.

Q: Which B-score does the source give for `CC(C)CNc1ncnc2c1cnn2Cc1ccc(Cl)cc1` here?
A: Its B-score is 7.42 (active).

Q: For `Cc1[nH]n(-c2cccc(Cl)c2)c(=O)c1/C=N/n1c(C)nc2ccccc2c1=O`, which B-score is on record?
A: Its B-score is “inactive”.

Q: For `CCCCOc1ccc(N(CC(=O)NC(C)C)C(=O)CCC(=O)Nc2ccccn2)cc1`, which B-score is on record?
A: Its B-score is “inactive”.

Q: `COc1ccccc1NC(=O)N1CCCC1C(=O)NCc1cccs1` (configuration not stated) was tested. Which B-score did it give?
A: The B-score was “inactive”.

Q: How did the B-score turn out when `CN1CCN(C(=O)c2ccccc2NC(=O)COc2ccccc2Cl)CC1` was run?
A: The B-score was “inactive”.

Q: `O=C(c1ccc(OC2CCN(C/C=C/c3ccc(F)cc3)CC2)cc1)N1CCCCC1` was tested. Which B-score did it give?
A: Its B-score is “inactive”.

Q: With `O=C(NCc1cccs1)C1CCN(S(=O)(=O)c2ccc3c(c2)OCCO3)CC1` as the compound, how does the B-score read?
A: Its B-score is “inactive”.

Q: For `CC(C)N1C(=S)SC(C)(C)C1n1oc(=O)n(-c2ccc(Cl)c(Cl)c2)c1=O` (configuration not stated), which B-score is on record?
A: The B-score was “inactive”.

Q: For `CC(C)N(c1ccccc1)c1ncnc(NCCC(=O)O)c1[N+](=O)[O-]`, which B-score is on record?
A: Its B-score is “inactive”.

Q: For `CCC(C)NC(=O)c1ccc(N2CCC3(CC2)OCCO3)c([N+](=O)[O-])c1` (configuration not stated), which B-score is on record?
A: The B-score was “inactive”.

Q: How did the B-score turn out when `CCc1ccc(NC(=O)COC(=O)c2cccs2)cc1` was run?
A: The B-score was “inactive”.

Q: With `Cc1ccc(C)c(N2CCN(S(=O)(=O)c3c(C)[nH]c(C)c3C(=O)N3CCCC3)CC2)c1` as the compound, how does the B-score read?
A: The B-score was “inactive”.

Q: How did the B-score turn out when `O=C(Oc1ccc(Br)cc1C(=S)N1CCOCC1)c1cccc([N+](=O)[O-])c1` was run?
A: Its B-score is “inactive”.

Q: With `CC1CCN(CCCNC(=O)CN2C(=O)CSc3ccc(S(=O)(=O)N4CCCCC4)cc32)CC1` as the compound, how does the B-score read?
A: The B-score was “inactive”.

Q: `COC(=O)c1c(C)cc(O)c(C)c1O` was tested. Which B-score did it give?
A: The B-score was “inactive”.

Q: Which B-score does the source give for `Cc1ccc2c(c1)c1ncn(Cc3ccc(F)cc3)c(=O)c1n2C` here?
A: Its B-score is “inactive”.

Q: Which B-score does the source give for `CSc1cccc(NC(=O)C2CCCN2S(=O)(=O)c2ccc3c(c2)CCC(=O)N3)c1` (configuration not stated) here?
A: The B-score was “inactive”.

Q: Which B-score does the source give for `CC1(C)CC2CC(C)(CN2c2ncnc3ccc(Br)cc23)C1` (configuration not stated) here?
A: The B-score was 13 (active).

Q: With `CC(OC(=O)CNS(=O)(=O)/C=C/c1ccccc1)C(=O)Nc1ccc(S(=O)(=O)N2CCCC2)cc1` (configuration not stated) as the compound, how does the B-score read?
A: Its B-score is “inactive”.

Q: With `CCOc1ncccc1C(=O)NNC(=O)c1cccc(S(=O)(=O)Nc2ccccc2OC)c1` as the compound, how does the B-score read?
A: Its B-score is 7.54 (active).

Q: How did the B-score turn out when `COc1ccccc1OCCOc1ccc(/C=C2\C(=N)N3N=C(C)SC3=NC2=O)cc1` was run?
A: The B-score was “inactive”.

Q: `Cc1oc(-c2ccccc2F)nc1CS(=O)CC(=O)NCCN1CCCCC1C` (configuration not stated) was tested. Which B-score did it give?
A: The B-score was “inactive”.

Q: With `CCCN(CCC)C(=O)C1c2ccccc2Oc2ccccc21` as the compound, how does the B-score read?
A: Its B-score is “inactive”.

Q: For `CC[C@H](C)[C@@H](C(=O)N1CCNCC1)n1cc([C@@H](N)Cc2ccc(O)cc2)nn1`, which B-score is on record?
A: Its B-score is “inactive”.

Q: How did the B-score turn out when `CCN(CC(=O)NCc1cccs1)C(=O)c1cccc(S(=O)(=O)Nc2ccccc2OC)c1` was run?
A: The B-score was “inactive”.

Q: Which B-score does the source give for `Cc1ccc(C2Nc3cccc4cccc(c34)N2)cc1` here?
A: The B-score was “inactive”.

Q: With `CCOC(=O)C1=C(C)N=C2c3ccccc3C(=O)C2C1c1ccc(Br)cc1` (configuration not stated) as the compound, how does the B-score read?
A: Its B-score is “inactive”.

Q: `COc1ccc(Nc2nnc(C)c3ccccc23)cc1` was tested. Which B-score did it give?
A: The B-score was 22.5 (active).

Q: Which B-score does the source give for `O=C(NCc1ccccc1Cl)c1ccc2c(=O)n(CC3CCCO3)c(=S)[nH]c2c1` (configuration not stated) here?
A: Its B-score is “inactive”.

Q: How did the B-score turn out when `COc1ccc(CCNC(=O)C(=O)NCc2ccccc2C)cc1OC` was run?
A: The B-score was “inactive”.

Q: With `O=C(CN1C(=O)NC2(CCCCC2)C1=O)NCCC1=CCCCC1` as the compound, how does the B-score read?
A: Its B-score is “inactive”.

Q: With `Cc1ccc2nc(Nc3ccccc3O)nc(-c3ccccc3)c2c1` as the compound, how does the B-score read?
A: Its B-score is “inactive”.

Q: Which B-score does the source give for `CN(C)c1ccc(Nc2c3c4c(cccc4n(C)c2=O)C(=O)c2ccccc2-3)cc1` here?
A: The B-score was “inactive”.

Q: How did the B-score turn out when `COc1ccc(-c2ccc(Nc3ccc(S(=O)(=O)N4CCCC4)cc3)nn2)cc1OC` was run?
A: Its B-score is “inactive”.

Q: Which B-score does the source give for `Cc1ccc2[nH]c(C(=O)O)c(NC(=O)c3ccccc3[N+](=O)[O-])c2c1` here?
A: The B-score was “inactive”.

Q: For `O=C(CNC(=O)OCc1ccccc1)Oc1cc2oc(=O)cc(-c3ccccc3)c2cc1Cl`, which B-score is on record?
A: The B-score was “inactive”.

Q: For `O=C(Nc1ccccc1N1CCCCC1)c1ccc2nccnc2c1`, which B-score is on record?
A: The B-score was 7.2 (active).

Q: With `O=C(N/N=C/c1cc2c(cc1Br)OCO2)C1COc2ccccc2O1` (configuration not stated) as the compound, how does the B-score read?
A: Its B-score is “inactive”.

Q: `O=C(c1cccc(S(=O)(=O)Nc2ccccc2Cl)c1)N1CCN(C(=O)c2ccco2)CC1` was tested. Which B-score did it give?
A: Its B-score is 10.7 (active).

Q: With `COc1ccc(Oc2cn[nH]c2-c2ccc(OC)cc2O)cc1` as the compound, how does the B-score read?
A: The B-score was 6.54 (active).
